# Results: PubChem BioAssay (Tox21)
# Where “and” joins values, the source holds several entries; their conditions need not be identical. Equal entries are not always repeated. Records with an inconclusive call do not appear. Where a call stands in place of a potency, no number is given. Where a structure was tested more than once in an assay, its records may differ in their call. Calls of active or inactive are those of the source. Unless noted, calls come from the whole dose curve; as a rule, active = well fitted curve in the direction sought with a large enough effect in the repeat runs; inconclusive = weak or mixed curves; inactive = no such curve, though single readings can be large; an effect the other way counts as inactive or inconclusive.
# What was measured:
# [1] = qHTS assay to identify small molecule agonists of the hypoxia (HIF-1) signaling pathway - cell viability counter screen (AID 1224844; calls by dose curve; note: nearly all actives have a fitted effect of over 50% in size)
# How it was run: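 ME-180 HRE-bla cells, 2,000/well, 0.5% dialyzed FBS; 5 hr settle, 17 hr compound at 37C/5% CO2; CCF4-AM reporter read first, then CellTiter-Glo luminescence after 30 min RT.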
# [2] = qHTS assay to identify small molecule agonists of H2AX (AID 1224845; active = well fitted activation curve with a large enough effect in the signal ratio in the repeat runs, not every such curve was filed as active; the % refers to the signal ratio)
# How it was run: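 Wild-type CHO-K1 cells, plated overnight, exposed 3hr at 37C to 15 concentrations (0.76% DMSO final). Lysed, then HTRF anti-pH2AX (S139) cryptate and anti-H2AX-d2 antibodies, 24 hr room temperature; 665/620 nm emission read.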
# [3] = qHTS assay to identify small molecule agonists of H2AX - cell viability counter screen (AID 1224847; calls by dose curve; note: nearly all actives have a fitted effect of over 30% in size; note: potency is the fitted concentration of half-maximal effect)
# How it was run: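 CHO-K1 wt, 1000 cells/well, o/n 37C; cpds 15 conc, 3 h 37C, 0.76% DMSO; CellTiter-Glo, 30 min RT, luminescence.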
# [4] = A CellTox Green Cytotoxicity Assay to monitor cytotoxicity in HEK293 cells - 0 hour (AID 1224869); note: nearly all actives have a fitted effect of over 50% in size
# How it was run: (§1)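 Nonlytic real-time cytotoxicity: HEK293 + CellTox Green reagent plated, 5 h preincubation, pintool compound addition (23 nL in DMSO), 37 C for 40 h, fluorescence measured at successive time points.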
# [5] = A CellTox Green Cytotoxicity Assay to monitor cytotoxicity in HEK293 cells - 40 hour (AID 1224871); note: nearly all actives have a fitted effect of over 45% in size; note: potency is the fitted concentration of half-maximal effect
# How it was run: as §1
# [6] = A CellTox Green Cytotoxicity Assay to monitor cytotoxicity in HEK293 cells - 24 hour (AID 1224875); note: nearly all actives have a fitted effect of over 45% in size
# How it was run: as §1
# [7] = A CellTox Green Cytotoxicity Assay to monitor cytotoxicity in HepG2 cells - 16 hour (AID 1224876); note: nearly all actives have a fitted effect of over 45% in size; note: potency is the fitted concentration of half-maximal effect
# How it was run: (§2)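 Read-out is fluorescence of a cyanine dye excluded from live cells that stains DNA of dead HepG2 cells, with signal proportional to cytotoxicity. Plates were read at 0, 8, 16, 24, 32 and 40 h after compound addition.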
# [8] = A CellTox Green Cytotoxicity Assay to monitor cytotoxicity in HepG2 cells - 40 hour (AID 1224879); note: nearly all actives have a fitted effect of over 40% in size; note: potency is the fitted concentration of half-maximal effect
# How it was run: as §2
# [9] = qHTS assay to identify small molecule agonists of the hypoxia (HIF-1) signaling pathway (AID 1224846; active = well fitted activation curve with a large enough effect in the signal ratio in the repeat runs, not every such curve was filed as active; the % refers to the signal ratio)
# How it was run: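 Cell line: CellSensor HRE-bla ME-180; 2,000 cells/well; 0.5% dialyzed FBS; 5 h preincubation; DMSO compound pin transfer; 17 h, 37C, 5% CO2; CCF4-AM added; bla FRET signal scored for activation.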
# [10] = qHTS assay to identify small molecule antagonists of the estrogen related receptor (ERR) signaling pathway from Tox21 library (AID 1224848); note: nearly all actives have a fitted effect of over 50% in size; note: potency is the fitted concentration of half-maximal effect
# How it was run: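 ERR reporter cell line (from NTP) seeded 2,000 cells/well, rested 6 h at 37 C/5% CO2, then pin-dosed with compounds in DMSO. After 18 h at 37 C, ONE-Glo added; luminescence read after 30 min at room temperature.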
# [11] = qHTS assay to identify small molecule agonists of the estrogen related receptor (ERR) signaling pathway from Tox21 library (AID 1224849; calls by dose curve; note: nearly all actives have a fitted effect of over 15% in size); details: ERR reporter cell line, ONE-Glo luciferase, 18 h
# How it was run: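 ERR cells, 6 h pre-incubation 37 C/5% CO2; cpd in DMSO pinned; 18 h 37 C; ONE-Glo added, 30 min RT; luminescence read. Agonist mode, qHTS.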
# [12] = qHTS RealTime-Glo MT Cell Viability Assay in HEK293 cells - 32 hour (AID 1224868); note: nearly all actives have a fitted effect of over 50% in size; note: potency is the fitted concentration of half-maximal effect
# How it was run: (§3)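 Assay medium contained NanoLuc luciferase plus cell-permeant prosubstrate, added with HEK293 cells at 600 cells/well. After 5 h at 37 C/5% CO2 compounds were added; plates stayed at 37 C for 40 h with serial luminescence reads.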
# [13] = qHTS RealTime-Glo MT Cell Viability Assay in HepG2 cells - 40 hour (AID 1224870); note: nearly all actives have a fitted effect of over 50% in size; note: potency is the fitted concentration of half-maximal effect
# How it was run: (§4)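 HepG2 cells (600/well) mixed with RealTime-Glo MT reagent, settled 5 h at 37 C/5% CO2 before compound addition. Nonlytic NanoLuc luminescence from viable-cell prosubstrate reduction read repeatedly during 40 h treatment at 37 C.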
# [14] = qHTS RealTime-Glo MT Cell Viability Assay in HepG2 cells - 8 hour (AID 1224873); note: nearly all actives have a fitted effect of over 55% in size; note: potency is the fitted concentration of half-maximal effect
# How it was run: as §4
# [15] = qHTS RealTime-Glo MT Cell Viability Assay in HEK293 cells - 40 hour (AID 1224874); details: RealTime-Glo luminescence; max response: stronger effect = lower value; note: nearly all actives have a fitted effect of over 50% in size; note: potency is the fitted concentration of half-maximal effect
# How it was run: (§5)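 Cells were seeded together with NanoLuc luciferase and a prosubstrate that viable cells reduce to a luciferase substrate. After a 5 h incubation at 37 C/5% CO2, compounds were added and luminescence was measured repeatedly during 40 h of treatment.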
# [16] = qHTS RealTime-Glo MT Cell Viability Assay in HepG2 cells - 32 hour (AID 1224877); note: nearly all actives have a fitted effect of over 55% in size; note: potency is the fitted concentration of half-maximal effect
# How it was run: (§6)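 qHTS, HepG2, 600 cells/well, RealTime-Glo (NanoLuc + prosubstrate) added with cells; 5 h preincubation; DMSO compound addition; 37 C; luminescence at 0/8/16/24/32/40 h.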
# [17] = A CellTox Green Cytotoxicity Assay to monitor cytotoxicity in HepG2 cells - 24 hour (AID 1224878); note: nearly all actives have a fitted effect of over 45% in size; note: potency is the fitted concentration of half-maximal effect
# How it was run: as §2
# [18] = qHTS RealTime-Glo MT Cell Viability Assay in HEK293 cells - 0 hour (AID 1224880)
# How it was run: as §5
# [19] = qHTS RealTime-Glo MT Cell Viability Assay in HepG2 cells - 24 hour (AID 1224867); note: nearly all actives have a fitted effect of over 50% in size; note: potency is the fitted concentration of half-maximal effect
# How it was run: as §6
# [20] = qHTS RealTime-Glo MT Cell Viability Assay in HEK293 cells - 16 hour (AID 1224872)
# How it was run: as §3
compound,measurement,setting,value
CC1(C)S[C@@H]2[C@H](NC(=O)[C@H](N)c3ccccc3)C(=O)N2[C@H]1C(=O)O,Potency,[1],inactive
same,Potency,[2],inactive
same,Potency,[3],inactive
same,Potency,[4],inactive
same,Potency,[5],inactive
same,Potency,[6],inactive
same,Potency,[7],inactive
same,Potency,[8],inactive
O=S1(=O)OC(c2ccc(O)cc2)(c2ccc(O)cc2)c2ccccc21,Potency,[1],inactive
same,outcome,[9],inactive
same,Potency,[3],inactive
same,Potency,[10],inactive
same,"activity change, positive = activation",[11]; at 42.5 µM (top of the series),-3.19% (inactive)
same,"activity change, positive = activation",[11]; at 92.4 µM (top of the series),-32% (inactive) and -12.4% (inactive)
same,Potency,[12],inactive
same,Potency,[4],inactive
same,Potency,[13],49 µM (active) and inactive
same,Potency,[5],inactive
same,Potency,[14],49 µM (active) and inactive
same,max response,[15],-23.8% (inactive)
same,Potency,[16],49 µM (active) and inactive
same,Potency,[17],inactive
same,Potency,[8],inactive
same,Potency,[18],inactive
O=C(Nc1ncc([N+](=O)[O-])s1)c1cccs1,Potency,[2],inactive
same,Potency,[3],24.7 µM (active)
same,Potency,[10],inactive
same,"activity change, positive = activation",[11]; at 42.5 µM (top of the series),14.6% (active)
same,Potency,[12],inactive
same,Potency,[4],inactive
same,Potency,[5],inactive
same,Potency,[14],inactive
same,max response,[15],-20.9% (inactive)
same,Potency,[7],inactive
same,Potency,[16],inactive
same,Potency,[8],inactive
same,Potency,[18],inactive
CCOC(N)=O,Potency,[2],inactive
same,outcome,[9],inactive
same,Potency,[3],inactive
same,Potency,[19],inactive
same,Potency,[12],inactive
same,Potency,[4],inactive
same,Potency,[5],inactive
same,Potency,[20],inactive
same,Potency,[14],inactive
same,max response,[15],6.85% (inactive) and 12.6% (inactive) and -3.78% (inactive)
same,Potency,[16],inactive
same,Potency,[17],inactive
same,Potency,[8],inactive
same,Potency,[18],inactive
CCCCCCc1ccc(O)cc1O,Potency,[2],inactive
same,Potency,[3],113 µM (active) and 101 µM (active)
same,Potency,[10],inactive
same,"activity change, positive = activation",[11]; at 42.5 µM (top of the series),2.16% (inactive)
same,"activity change, positive = activation",[11]; at 92.4 µM (top of the series),-16.7% (inactive) and -6.89% (inactive)
same,Potency,[12],21.9 µM (active) and 9.77 µM (active)
same,Potency,[4],inactive
same,Potency,[13],inactive
same,Potency,[5],49.1 µM (active) and 49 µM (active) and inactive
same,Potency,[14],inactive
same,Potency,[15],19.6 µM (active) and 12.3 µM (active)
same,Potency,[7],inactive and 43.6 µM (active) and 21.3 µM (active)
same,Potency,[16],inactive
same,Potency,[17],49.1 µM (active) and 38.9 µM (active) and 21.3 µM (active)
same,Potency,[8],49.1 µM (active) and 38.9 µM (active) and 19 µM (active)
same,Potency,[18],inactive
O=C(O)c1ccccc1,Potency,[2],inactive
same,outcome,[9],inactive
same,Potency,[3],inactive
same,Potency,[12],inactive
same,Potency,[4],inactive
same,Potency,[13],inactive
same,Potency,[5],inactive
same,Potency,[14],inactive
same,Potency,[16],inactive
same,Potency,[8],inactive
same,Potency,[18],inactive
NS(=O)(=O)c1cc2c(cc1Cl)NCNS2(=O)=O,Potency,[2],inactive
same,Potency,[3],inactive
same,Potency,[10],inactive
same,"activity change, positive = activation",[11]; at 42.5 µM (top of the series),-0.0876% (inactive)
same,"activity change, positive = activation",[11]; at 92.4 µM (top of the series),0.0385% (inactive) and 5.11% (inactive)
same,Potency,[4],inactive
same,Potency,[5],inactive
same,Potency,[20],inactive
same,Potency,[14],inactive
same,max response,[15],0.173% (inactive) and -4.85% (inactive) and 1.86% (inactive)
same,Potency,[6],inactive
same,Potency,[7],inactive
same,Potency,[16],inactive
same,Potency,[8],inactive
same,Potency,[18],inactive
C=CCc1ccc(O)c(OC)c1,Potency,[1],inactive
same,Potency,[2],inactive
same,Potency,[3],inactive
same,Potency,[4],inactive
same,Potency,[5],inactive
same,Potency,[14],inactive
same,max response,[15],-1.8% (inactive) and -13.4% (inactive) and 5.2% (inactive)
same,Potency,[16],inactive
same,Potency,[17],inactive
same,Potency,[8],inactive
same,Potency,[18],inactive
CN[C@H]1CC[C@@H](c2ccc(Cl)c(Cl)c2)c2ccccc21,Potency,[1],inactive
same,Potency,[3],49.2 µM (active)
same,Potency,[10],26.6 µM (active)
same,"activity change, positive = activation",[11]; at 42.5 µM (top of the series),-39% (inactive)
same,Potency,[19],23.9 µM (active)
same,Potency,[12],23.9 µM (active)
same,Potency,[4],inactive
same,Potency,[13],23.9 µM (active)
same,Potency,[15],23.9 µM (active)
same,Potency,[16],23.9 µM (active)
same,Potency,[17],19 µM (active)
same,Potency,[8],16.9 µM (active)
COc1ccc2c(c1)c(CC(=O)O)c(C)n2C(=O)c1ccc(Cl)cc1,Potency,[2],inactive
same,Potency,[3],inactive
same,Potency,[10],30.8 µM (active) and inactive
same,"activity change, positive = activation",[11]; at 42.5 µM (top of the series),-11.8% (inactive)
same,"activity change, positive = activation",[11]; at 92.4 µM (top of the series),-34.2% (inactive) and -25.5% (inactive)
same,Potency,[19],inactive
same,Potency,[4],inactive
same,Potency,[13],inactive
same,Potency,[5],inactive
same,Potency,[20],inactive
same,Potency,[14],inactive
same,max response,[15],-7.62% (inactive) and 0.0637% (inactive)
same,Potency,[6],inactive
same,Potency,[7],inactive
same,Potency,[16],inactive
same,Potency,[17],inactive
same,Potency,[8],inactive
same,Potency,[18],inactive
